Bioassay records (PubChem BioAssay)
BoNT-F LC inh – inhibitors of Botulinum neurotoxin F light chain protease | Multiplex microsphere protease cleavage assay, flow cytometry | AID 588497 | inhibition, % at 10 µM | actives 0.22% (n = 360,000); in the data active means inhibition above about 35%, passing the limit was not always enough; inconclusive means no clear call, values can overlap the other calls
Bead autofluor – counter-screen for toxin protease inhibitors: compound fluorescence. compound autofluorescence counterscreen, microsphere flow cytometry; active compounds read high. fluorescence intensity (no concentration beside the values). actives 3.1% (n = 360,000). AID 624483; in the data active means fluorescence intensity above about 16000; inconclusive means no clear call, values can overlap the other calls
BoNT-A LC inh2 – blocks Botulinum neurotoxin A light chain protease; multiplex microsphere protease substrate cleavage, flow cytometry; actives 0.17% (n = 360,000); inhibition, % at 10 µM
Anthrax LF prot – anthrax lethal factor protease inhibition; inhibition, % at 10 µM; P15917; AID 588501; multiplex microsphere protease cleavage assay, LF; actives 0.12% (n = 360,000)
Target sequence (P15917 whole entry, looked up): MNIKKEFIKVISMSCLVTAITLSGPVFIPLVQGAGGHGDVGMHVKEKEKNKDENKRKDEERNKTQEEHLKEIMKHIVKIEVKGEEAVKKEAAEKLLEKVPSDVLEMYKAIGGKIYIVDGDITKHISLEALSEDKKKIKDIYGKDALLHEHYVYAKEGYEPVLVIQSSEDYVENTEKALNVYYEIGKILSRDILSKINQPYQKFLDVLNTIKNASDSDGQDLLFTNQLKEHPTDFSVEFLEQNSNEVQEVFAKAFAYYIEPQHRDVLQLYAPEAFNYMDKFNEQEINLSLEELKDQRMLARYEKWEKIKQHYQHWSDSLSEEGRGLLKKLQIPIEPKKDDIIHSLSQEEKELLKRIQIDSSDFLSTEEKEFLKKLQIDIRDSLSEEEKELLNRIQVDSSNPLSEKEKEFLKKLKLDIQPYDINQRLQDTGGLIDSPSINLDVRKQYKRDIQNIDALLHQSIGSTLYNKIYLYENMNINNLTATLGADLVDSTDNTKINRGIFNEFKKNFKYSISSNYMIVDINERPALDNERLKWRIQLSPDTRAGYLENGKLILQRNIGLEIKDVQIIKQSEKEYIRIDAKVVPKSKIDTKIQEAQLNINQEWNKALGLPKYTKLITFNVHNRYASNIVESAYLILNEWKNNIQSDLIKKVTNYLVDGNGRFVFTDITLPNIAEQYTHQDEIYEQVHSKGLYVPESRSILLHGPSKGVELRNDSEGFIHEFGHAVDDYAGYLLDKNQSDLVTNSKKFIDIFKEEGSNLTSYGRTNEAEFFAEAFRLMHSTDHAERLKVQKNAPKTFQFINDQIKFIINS
BJeLR viability – kills HRASV12-expressing BJeLR cells; BJeLR (HRASV12) viability, CellTiter-Glo ATP luminescence, 48 h; actives 0.17% (n = 300,000); inhibition, % (concentration not given with the values); in the data active means inhibition above about 50%; inconclusive means no clear call, values can overlap the other calls
Numbers stand for hits; i = inactive; ? = inconclusive; nt = not tested or not shown. Shown are actives, neighbours in structure and some others; about 3.5% of the full set was active somewhere. Unless noted, no stated cut-off is given here; in the data, active means inhibition above about 30%; inconclusive means no clear call, values can overlap the other calls; inactive means below that.

SMILES | BoNT-F LC inh | Bead autofluor | BoNT-A LC inh2 | Anthrax LF prot | BJeLR viability
Cc1nc2nc(Cc3ccccc3)nn2c(C)c1Cl | i | 22300 | i | i | i
CC(=O)N1CCN(C(=O)COC(=O)c2ccc(S(C)(=O)=O)cc2)CC1 | i | i | i | i | nt
CC(=O)c1ccc(-n2c(C)ccc2-c2ccccc2)cc1 | i | 23002 | i | i | i
Cc1ccc(O)c(C(=O)c2coc(=N)c(C(=O)NC(C)C)c2)c1 | i | 20781 | ? | i | i
CC(=O)Nc1ccc(CN2C(=O)C(CCc3ccccc3)ON=C2c2cnccn2)cc1 (stereo not drawn) | i | i | i | i | nt
COc1cc(CNn2nnnc2N)cc(Br)c1OCc1c(Cl)cccc1Cl | i | 23392 | ? | i | i
OC(c1ccc(F)cc1)c1nc(-c2cc3ccccc3o2)cs1 (stereo not drawn) | i | i | i | i | nt
CC1(C)CC(=O)C(C=NCCCN2CCCC2=O)=C(O)C1 | i | i | i | i | i
O=C(CCn1c(SCC(=O)NCc2ccco2)nc2ccccc2c1=O)NCCc1ccccc1 | i | 22374 | ? | i | i
CCNC(=O)C1(C)CCN(C(=O)c2ccc(-c3ccccc3)cc2)C1 (stereo not drawn) | i | i | i | i | nt
CCOC(=O)C1CCCN(C(=O)CN2C(=O)c3ccccc3C2=O)C1 (stereo not drawn) | i | 20127 | ? | i | i
COC(=O)c1ccc(Oc2nc(C(N)=O)cc(-c3ccccc3)n2)cc1 | i | i | i | i | i
CCc1c(C)c(C#N)c2nc3ccccc3n2c1-n1nc(C)cc1C | i | i | i | i | i
COc1ccc(/C=N\NC(=O)CCc2c(C)n[nH]c2C)c(OC)c1OC | i | i | i | i | i
CC(C)c1onc(C(=O)N2CCN(c3ccccc3)CC2)c1[N+](=O)[O-] | i | i | i | i | i
COc1ccc(CC(=O)NC2CCN(Cc3nnnn3C(C)(C)C)CC2)cc1OC | i | 20961 | ? | i | i
COc1ccc(CCNC(=O)CCCN2C(=O)c3ccccc3C2=O)cc1OC | i | i | i | i | i
Sc1oc(-c2ccccc2)cc1C=Nc1ccccc1 | i | 24473 | i | i | i
CCOC(=O)Cc1csc(NC(=O)c2cccc(OC)c2)n1 | ? | i | i | i | i
CC1Oc2ccccc2N(CC(=O)NC2CC2)C1=O (stereo not drawn) | i | i | i | i | i
Cc1nc(N2CCC(C(N)=O)CC2)c2nnn(Cc3ccccc3)c2n1 | i | 21409 | i | i | i
O=C(Nc1cccc(OC(F)(F)F)c1)C1Cc2c(-c3cccc(F)c3)ccnc2O1 (stereo not drawn) | i | i | i | i | nt
CC1CC(C)CN(S(=O)(=O)c2ccc(NC(=O)CN3C(=O)NC(C)(c4ccccc4)C3=O)cc2)C1 (stereo not drawn) | i | i | i | i | i
Cc1ccc2c(c1)N(CC(=O)NCCc1c[nH]c3ccccc13)C(=O)CO2 | i | 23441 | i | i | i
CCCCN1C(=O)/C(=C/C=C2\Oc3ccccc3N2CC)SC1=S | i | i | i | i | i
SMILES | BoNT-F LC inh | Bead autofluor | BoNT-A LC inh2 | Anthrax LF prot | BJeLR viability
CCn1c(COc2ccc(C)cc2)nnc1SCc1nc2ccccc2[nH]1 | i | 19776 | i | i | i
COC(=O)C(C(=O)OC)N1C(=O)CCC1=O | i | i | i | i | i
O=C1CN(C(=O)COC(=O)Cc2ccccc2)c2ccccc2N1 | i | i | i | i | i
CN(Cc1nc2ccccc2n1C)C(=O)c1cccs1 | i | 22484 | i | i | i
O=C(Cc1nc(=O)c2ccccc2s1)Nc1ccccc1 | i | 16611 | i | i | i
COc1ccc(-c2cc3nc(C)n(N)c(=O)c3s2)cc1 | ? | i | i | i | 99
CC1CN(c2ccc([N+](=O)[O-])nc2)CC(C)O1 (stereo not drawn) | i | i | i | i | i
C/C(=N\Nc1nc2ccccc2[nH]1)c1cc2ccccc2o1 | i | i | i | i | i
COCCNC(=O)Cn1cc(C(=S)N2CCOCC2)c2ccccc21 | i | i | i | i | i
COc1ccc(-c2noc(CSc3nc4ccccc4c(=O)n3-c3ccccc3)n2)cc1 | i | 21618 | i | i | i
CCOC(=O)C1CCCN(C(=O)CN2C(=O)c3ccccc3S2(=O)=O)C1 (stereo not drawn) | i | i | i | i | nt
COCCCNC(=O)CS(=O)(=O)Cc1nc(-c2cccc(OC)c2)oc1C | i | 20516 | i | i | i
